Test results taken from ChEMBL document CHEMBL1157539, “Thousands of chemical starting points for antimalarial lead identification” (Nature, 2010).

Each molecule was assayed on Plasmodium falciparum (assay: GSK_TCMDC: Inhibition of Plasmodium falciparum 3D7 in whole red blood cells, using parasite LDH activity as an index of growth. Test compounds present at 2uM).
Format: functional
`COc1ccc(NC(=O)c2ccc(-c3nc(-c4ccc(Cl)cc4)cs3)cc2)cc1N1CCN(C)CC1` gave an Inhibition of 91%. For `CN(C(=O)Cc1ccc(Cl)cc1)C1CCN(CCCCCNC(=O)/C=C/c2ccc(Cl)c(Cl)c2)CC1`, the Inhibition was 83%. Work on `CC(C)(C(=O)Nc1ccc(C2CCC(NCC3CC3)CC2)c(Cl)c1)c1cccc(OC(F)F)c1` (stereo not given) yielded an Inhibition of 99%. Molecule `CS(=O)(=O)c1cccc(-c2cnc3[nH]cc(-c4cccc(CCN)c4)c3c2)c1.O=C(O)C(F)(F)F` has an Inhibition of 99%. For `CCCCCCN1CCC(NCc2ccc(C)cc2)CC1.O=C(O)C(F)(F)F`, the Inhibition was 93%. `O=C(O)C(F)(F)F.O=C(c1cccs1)N(Cc1cccc(-c2ccc(CNCCc3ccccc3)cc2)c1)C1CCN(Cc2ccccc2)CC1` gave an Inhibition of 95%. `COc1ccc2ncc(OC)c(CCN3CC[C@@H](NCc4ccc5c(n4)NC(=O)CS5)[C@H](O)C3)c2n1` gave an Inhibition of 94%. Molecule `CC1CCCN(c2ccc(NC(=O)c3cccs3)cc2[N+](=O)[O-])C1` (stereo not given) has an Inhibition of 96%. `Cc1cccc2nc(-c3cccc(-c4ccc(CN5CCC(C(N)=O)CC5)cc4)c3)[nH]c12.O=C(O)C(F)(F)F` gave an Inhibition of 89%. `CCOc1ccccc1C1CCN(CCCCNC(=O)c2ccc(NC(=O)c3ccc(Cl)cc3)cc2)CC1` gave an Inhibition of 95%. In the case of `COc1ccc(-c2nc3cccnc3n2CC(=O)Nc2cc(Cl)c(Cl)cc2Cl)c(OC)c1`, the Inhibition is reported as 100%. Work on `CN1CCN(CCCN(Cc2ccc(-c3ccc(CNC4CCCC4)cc3)cc2)C(=O)CCC2CCCC2)CC1.O=C(O)C(F)(F)F` yielded an Inhibition of 98%. Work on `CCNc1cc(C(=O)N[C@@H](Cc2ccccc2)[C@H](O)CNC23CCC(CC2)CC3)cc(N2CCCCS2(=O)=O)c1.Cl` yielded an Inhibition of 99%. `CCOc1ncccc1CN1CCC(N2CCc3cc(NC(=O)c4cc(C)on4)ccc32)C1` (stereo not given) was tested, and the Inhibition was 89%. With `COc1ccc(-c2cccc(NC(=O)c3cccc(C#N)c3)c2)cc1CN(C)CCN(C)C.O=C(O)C(F)(F)F` the Inhibition was 99%. For `Cl.Nc1nc(N)c2c(ccc3c2cnn3S(=O)(=O)N2CCCC2)n1`, the Inhibition was 93%. Molecule `O=C(NCc1ccccc1)Nc1cccc(-c2cccc(-c3nc4cc(C(F)(F)F)ccc4[nH]3)c2)c1` has an Inhibition of 95%. `COC(=O)c1ccc2nc(-c3cc(OC)c(O)c(C(=O)NC4CCN(Cc5ccccc5)CC4)c3)[nH]c2c1` was tested, and the Inhibition was 85%. With `CC(C)c1ccc(NC(=O)NC2CCN(CCCCCN(C)C(=O)/C=C/c3ccc(Cl)c(Cl)c3)C2)cc1` (stereo not given) the Inhibition was 99%. `CCCCN(CCCC)CCOc1cc2c(cc1OC)CCN2C(=O)/C=C/c1ccccc1Cl.Cl` showed an Inhibition of 87%. `N[C@@H](Cc1cc(I)c(Oc2ccc(O)c(C(=O)O)c2)c(I)c1)C(=O)O` showed an Inhibition of 97%. For `Cc1cc(N)c2cc(NC(=O)CCC(=O)Nc3ccc4nc(C)cc(N)c4c3)ccc2n1`, the Inhibition was 85%. With `CCNc1cc(C)nc(Nc2ccc(NC(=O)c3c(F)cccc3Cl)cc2)n1` the Inhibition was 100%. For `CCN(CCCN1CCCCC1)c1cc(C)nc(Nc2cc(F)cc(F)c2)n1.O=C(O)C(F)(F)F`, the Inhibition was 100%. Work on `CCc1cc(CNC2CCN(CCc3c(F)cnc4ccc(OC)nc34)CC2)cc2c1OCCO2.Cl` yielded an Inhibition of 100%. For `O=C(O)C(F)(F)F.c1cncc(CCNCc2cccc(-c3csc(-c4nc5ccccc5[nH]4)c3)c2)c1`, the Inhibition was 100%. `CCc1ccc(C2CCN(CCCCNC(=O)c3ccc(NC(=O)c4ccc(Cl)cc4)cc3)CC2)c(OC(C)=O)c1` showed an Inhibition of 91%. `O=C(Nc1ccc(C(=O)Oc2cccc3ccccc23)cc1)N[C@@H](Cc1ccc(O)cc1)C(=O)NC1CCN(Cc2ccc(O)cc2)C1.O=C(O)C(F)(F)F` (stereo not given in full) showed an Inhibition of 87%. For `CCCC(CNC(=O)c1cc2c(Cl)cc(Cl)cc2[nH]1)CNc1cc(=O)c2ccccc2[nH]1.O=C(O)C(F)(F)F` (stereo not given), the Inhibition was 100%. `CCC(C)NC(=O)Nc1ccc(-c2cccc(-c3nc4ccccc4[nH]3)c2)cc1` (stereo not given) was tested, and the Inhibition was 94%. With `O=c1cc(NCCCNCc2cc(Br)ccc2F)[nH]c2ccccc12` the Inhibition was 95%. Molecule `CCCc1cn2c3c(cc(C(=O)N[C@@H](Cc4ccccc4)[C@H](O)CNC4CCCCC4)cc13)N(C)S(=O)(=O)CC2.O=CO` has an Inhibition of 99%. In the case of `O=C1C(=Cc2cc(Cc3ccccc3)ccc2O)SC(=S)N1Cc1ccccc1`, the Inhibition is reported as 98%. `COc1ccc(NC(=O)Nc2ccc(-c3cccc(-c4nc5ccccc5[nH]4)c3)cc2)cc1` gave an Inhibition of 99%. In the case of `CC(C)CN1CCC(COc2ccc3ncn(-c4cc(O[C@H](C)c5ccccc5C(F)(F)F)c(C(N)=O)s4)c3c2)CC1`, the Inhibition is reported as 97%.
